Drawing on the supplement of paper PMC6555819, this text covers PBM binding z-score for seven sequences.

Assay in all cases: PBM binding z-score (relative to random genomic background probes); higher = stronger binding; sequences stand for … in GC…GCGATTGACAGCGTAGAATGAAGG
Experiment [1] relates to FXR:RXRa (NR concentration 270 nM, RXRa partner concentration 90 nM). The procedure, abridged: (§1)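 The probes on custom Agilent 4×180K protein-binding microarrays were double-stranded, with 34-nt variable regions bearing direct-repeat seeds, single-nucleotide variants, half-site ablations and random human genomic background sequences. Incubation lasted 1 h with ligand-free nuclear receptor dimers in PBS pH 7.4, 2% milk, 0.02% Triton X-100, 1 mM DTT, 0.2 mg/mL BSA and 0.4 mg/ml salmon testes DNA. Antibodies against each partner (one per run) detected bound dimers, and fluorescence scans were regression-normalized. Binding z-scores take the random background probes as reference.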

Experiment [2] deals with LXRa:RXRa (NR concentration 270 nM, RXRa partner concentration 90 nM). In a few lines: as §1
Experiment [3] deals with LXRa homodimer (NR concentration 270 nM). The procedure, abridged:
as §1

Experiment [4] has as its system LXRb:RXRa (NR concentration 270 nM, RXRa partner concentration 90 nM). The procedure, abridged: as §1
Experiment [5] has as its system LXRb homodimer (NR concentration 270 nM). The procedure, abridged:
as §1

Experiment [6] relates to PPARa:RXRa (NR concentration 270 nM, RXRa partner concentration 90 nM). In a few lines:
as §1

The test system of experiment [7] is PPARg:RXRa (NR concentration 180 nM, RXRa partner concentration 90 nM). The procedure, abridged: as §1
The subject of experiment [8] is PPARg:RXRa 270nM:90nM, anti-RXR (NR concentration 270 nM, RXRa partner concentration 90 nM). The procedure, abridged:
as §1

Experiment [9] relates to PPARg:RXRa 30nM:10nM, anti-RXR (NR concentration 30 nM, RXRa partner concentration 10 nM). The procedure, abridged: as §1
The subject of experiment [10] is PPARg:RXRa 90nM:30nM, anti-RXR (NR concentration 90 nM, RXRa partner concentration 30 nM). In a few lines:
as §1

In experiment [11] the test system is PPARg:RXRa DBDmut IVT, anti-RXR (DBD mutation: RXRa K156A/R161A, NR concentration 270 nM, RXRa partner concentration 90 nM). The procedure, abridged: as §1
In experiment [12] the test system is PPARg:RXRa IVT, anti-PPARg (NR concentration 270 nM, RXRa partner concentration 90 nM). In a few lines:
as §1

In experiment [13] the test system is PPARg DBDmut:RXRa IVT, anti-PPARg (DBD mutation: PPARg1 K132A/R137A, NR concentration 270 nM, RXRa partner concentration 90 nM). In a few lines: as §1
The test system of experiment [14] is PPARg DBDmut IVT, anti-PPARg (DBD mutation: PPARg1 K132A/R137A, NR concentration 270 nM). In a few lines:
as §1

For experiment [15], the system named is PPARg homodimer (NR concentration 180 nM). In a few lines: as §1
For experiment [16], the system named is PXR:RXRa (NR concentration 270 nM, RXRa partner concentration 90 nM). The procedure, abridged:
as §1

The subject of experiment [17] is PXR homodimer (NR concentration 270 nM). In a few lines: as §1
In experiment [18] the test system is RARa:RXR (NR concentration 270 nM, RXRa partner concentration 90 nM). The procedure, abridged: as §1
The test system of experiment [19] is RARa homodimer (NR concentration 270 nM). The procedure, abridged: as §1
In experiment [20] the test system is RARb:RXRa (NR concentration 270 nM, RXRa partner concentration 90 nM). The procedure, abridged:
as §1

Consider TAGCCTAGGTCATGCCGGCCAGTATAGTGTCGGC, for which the PBM binding z-score is 3.44 in [1]; 2.68 in experiment [2]; 0.0179 in experiment [3]; 1.57 in experiment [4]; -0.0168 in [5]; 3.07 in [6]. Further, the PBM binding z-score in experiment [7] was 1.99; in experiment [8], 2.08; in experiment [9], 0.0348; in experiment [10], 1.34; in [11], 1.13; in [12], 2.47. Besides, the PBM binding z-score is -0.929 in experiment [13]; -0.11 in [14]; 0.237 in [15]; 0.798 in [16]; -0.486 in experiment [17]; 1.77 in [18]. Further, the PBM binding z-score is -0.917 in experiment [19] and 3.48 in experiment [20].
As to GCTGCTAGATCAACTGATGGTCAGCTAAAGCTCG, the PBM binding z-score is -0.351 in experiment [1]; -0.658 in experiment [2]; -0.708 in [3]; -0.94 in [4]; -1.09 in experiment [5]; -0.675 in [6]. Moreover, the PBM binding z-score in experiment [7] is -0.337; in [8] it was -0.606; in experiment [9] it was -0.466; in experiment [10], -0.434; in experiment [11] it was -0.127; in experiment [12], -0.576. Moreover, the PBM binding z-score in experiment [13] is -0.911; in experiment [14] it was -0.65; in experiment [15], -0.483; in experiment [16] it was -0.788; in experiment [17] it was -0.885; in [18], -0.512. Further, the PBM binding z-score in experiment [19] was -1.53; in [20], -0.39.
Turning to ACTAGCAGGCCATGTTTGGGTCACTCAAACAAAG, the PBM binding z-score is 0.27 in experiment [1]; -0.058 in [2]; -0.283 in experiment [3]; 0.735 in experiment [4]; -0.846 in experiment [5]; 1.31 in experiment [6]. The PBM binding z-score in experiment [7] was 0.145; in experiment [8] it was 0.304; in experiment [9], -0.51; in experiment [10], -0.31; in experiment [11] it was 0.691; in [12], 1.13. Moreover, the PBM binding z-score in experiment [13] was -0.241; in experiment [14] it was -1.08; in [15], 0.0761; in experiment [16], 0.404; in [17], -0.559; in experiment [18] it was 1.37. Further, the PBM binding z-score is -0.914 in experiment [19] and 1.72 in experiment [20].
With ACAGACAGGTGATTGAAGGTAACTCAGCTGGACG, the PBM binding z-score was 0.407 in experiment [1]; 0.000463 in [2]; -0.444 in [3]; -0.451 in [4]; -0.457 in [5]; 0.0856 in experiment [6]. Moreover, the PBM binding z-score in experiment [7] was 0.626; in [8], -0.0372; in experiment [9], 0.0722; in experiment [10], -0.274; in [11], 0.234; in experiment [12], 0.403. Besides, the PBM binding z-score in [13] is -0.375; in experiment [14], -0.0689; in [15] it was 0.449; in experiment [16] it was -0.285; in [17] it was -0.239; in [18], 0.452. For the same sequence, the PBM binding z-score in experiment [19] was -0.476; in experiment [20] it was 0.303.
As to CAGCCTAGGTCAGGGCCAGTGTAGGAGGAACGTT, the PBM binding z-score in experiment [1] is 1.51; in [2], 1.17; in experiment [3], -0.646; in experiment [4], 0.424; in experiment [5] it was -1.41; in experiment [6], 2.1. The PBM binding z-score in experiment [7] is 0.721; in experiment [8] it was 0.845; in experiment [9], -0.701; in experiment [10], -0.0334; in experiment [11], 1.13; in experiment [12], 1.58. Further, the PBM binding z-score in experiment [13] is -0.0989; in experiment [14] it was -1.49; in experiment [15], 0.588; in [16], 0.476; in [17], -0.524; in [18], 1.01. Besides, the PBM binding z-score in experiment [19] was -0.522; in experiment [20] it was 3.5.
Consider CCTACTGGGCAATCAGGTCATTGATATCAACGTT, for which the PBM binding z-score in [1] is 0.891; in experiment [2], 1; in experiment [3], 0.766; in [4] it was 1.27; in experiment [5] it was -0.496; in experiment [6] it was 2.26. Further, the PBM binding z-score in experiment [7] amounted to 1.34; in experiment [8], 2.44; in experiment [9] it was 0.371; in experiment [10], 1.25; in experiment [11], 2.45; in [12] it was 3.55. Moreover, the PBM binding z-score in experiment [13] is 0.181; in experiment [14], -0.716; in experiment [15], 0.487; in experiment [16] it was 1.48; in experiment [17] it was 0.775; in experiment [18], 1.95. In addition, the PBM binding z-score came to 0.376 in experiment [19] and 1.69 in experiment [20].
On to ATATGTAGGTTAGCTGGGGTCATTTAGACTAGGC, for which the PBM binding z-score worked out at 4.36 in experiment [1]; 5.92 in [2]; 3.36 in experiment [3]; 4.92 in [4]; 1.13 in [5]; 5.22 in [6]. Further, the PBM binding z-score is 5.68 in [7]; 5.12 in [8]; 2.41 in [9]; 4.22 in experiment [10]; 6.26 in [11]; 6.32 in experiment [12]. For the same sequence, the PBM binding z-score in experiment [13] stood at 1.68; in [14], 2.06; in experiment [15] it was 2.64; in experiment [16], 6.23; in experiment [17], 3.22; in experiment [18], 5.08. Also, the results for the PBM binding z-score in experiment [19] and in experiment [20] were 0.828 and 2.89, respectively.
